# TGFb inhibitor = inhibitors of TGF-b signaling. HepG2 CAGA-GFP TGF-b/SMAD3 reporter, GFP fluorescence, 18 h; TGF-beta stimulated, 500 pg/mL final. hit rate 1.2% among 410,000. Potency, µM (doses to about 46.1 µM), for inactives: top-dose activity, negative = inhibition, usual class: inhibitors. AID 588855; also: % is scaled to controls: 0 for no effect and ±100 for the full control effect; nearly all actives have a fitted effect of over 65% in size
#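 HEPG2 CAGA-GFP cells (1000/well, DMEM with 1% FBS) were pre-incubated 2 h at 37 degrees C, given compound by pin tool, then stimulated with TGF-beta at 500 pg/mL final for 18 h before per-cell GFP fluorescence imaging.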
# 12-LOX inh = blocks human arachidonate 12S-lipoxygenase; purified 12hLO, xylenol orange hydroperoxide absorbance; Potency, µM (doses to about 108 µM), for the others: top-dose activity change, negative = inhibition, hits mostly inhibitors; hit rate 1.1% among 580,000; AID 1671190; also: % is scaled to controls: 0 for no effect and ±100 for the full control effect
# Target sequence (P18054 whole entry, looked up): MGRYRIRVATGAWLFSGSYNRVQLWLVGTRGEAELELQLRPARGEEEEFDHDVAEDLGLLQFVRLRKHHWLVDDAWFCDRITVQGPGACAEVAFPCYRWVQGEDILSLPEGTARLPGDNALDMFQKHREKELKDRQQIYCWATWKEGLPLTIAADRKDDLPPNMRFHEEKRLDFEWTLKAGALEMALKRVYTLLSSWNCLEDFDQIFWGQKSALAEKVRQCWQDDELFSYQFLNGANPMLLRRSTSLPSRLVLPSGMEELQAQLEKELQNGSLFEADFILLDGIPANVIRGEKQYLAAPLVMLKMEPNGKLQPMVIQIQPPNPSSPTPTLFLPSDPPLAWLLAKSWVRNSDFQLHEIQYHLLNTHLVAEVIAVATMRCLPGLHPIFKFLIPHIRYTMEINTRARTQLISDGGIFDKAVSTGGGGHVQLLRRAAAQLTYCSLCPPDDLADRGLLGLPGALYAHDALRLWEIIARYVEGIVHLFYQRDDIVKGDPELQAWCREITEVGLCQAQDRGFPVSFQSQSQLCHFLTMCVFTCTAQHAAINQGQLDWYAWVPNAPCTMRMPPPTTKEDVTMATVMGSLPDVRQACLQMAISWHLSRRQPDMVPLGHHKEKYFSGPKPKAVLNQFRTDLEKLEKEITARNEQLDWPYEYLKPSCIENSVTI
#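 Purified human 12hLO (150 nM final) in 25 mM Hepes, 0.01% Triton X-100, pH 7.0 was preincubated 15 min at room temperature with compound. Then 40 uM arachidonic acid was added, 30 min. Hydroperoxide was read by Fe-XO absorbance ratio 573/405 nm.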
# ATXN2 expr inh = reduces ATXN2 reporter expression in HEK-293 cells | hit rate 0.72% among 360,000 | HEK-293 ATXN2-luciferase reporter, luminescence, 24 h | AID 1745845 | Potency, µM (series often up to 57 µM), without a hit: at the highest dose activity change, negative = inhibition, hits mostly inhibitors; also: % is scaled to controls: 0 for no effect and ±100 for the full control effect; nearly all actives have a fitted effect of over 55% in size
#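 qHTS (up to 57 uM final) was run with 24 h compound exposure of reporter cells at 37 °C. Each well was multiplexed: SteadyGlo luminescence measured ATXN2-luciferase expression after a fluorogenic Gly-Phe-AFC viability readout (25 uM final).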
# HepG2 viability = HepG2 cytotoxicity, counter-screen for TGF-b inhibitors | HepG2 CAGA-GFP viability, ATP luminescence, 18 h | hit rate 0.76% among 410,000 | Potency, µM (series often up to 46.1 µM), for the others: at the top dose activity change, negative = cytotoxicity, hits mostly cytotoxic
#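 HepG2 CAGA-GFP cells (1000/well, DMEM with 1% FBS) received compound, then TGF-beta at 500 pg/mL final, and were incubated 18 hours at 37 degrees C. Viability was read by CellTiter-Glo luminescence. Media-only wells were set as complete cell-killing and DMSO as no toxicity.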
# ATXN viability = reduces viability in counter-screen for ATXN expression inhibitors. S2 cells (HEK-293 line with an ATXN2-luciferase reporter) viability, CellTiter-Fluor protease fluorescence, 24 h. Potency, µM (doses to about 56.7 µM), most hits filed as cytotoxic. hit rate 0.49% among 400,000. AID 651635; also: nearly all actives have a fitted effect of over 40% in size
# The depositor's hits bear a star; i = inactive; ? = inconclusive; / = no result shown; ! = not active in a repeat; [ ] = remark or other dose. Compounds with a hit are over-represented: about 2.7% of the library has one in this group of screens. Calls follow the shape of the dose curve; as a rule, active = well fitted curve in the direction sought with a large enough effect; inconclusive = small, poorly fitted or top-dose-only effect, or another doubt; inactive = no such curve, though single readings can be large; an effect the other way counts as inactive or inconclusive. Potency is read from the fitted curve at half-maximal effect.
SMILES,TGFb inhibitor,12-LOX inh,ATXN2 expr inh,HepG2 viability,ATXN viability
COc1cc(/C=C/C(O)=C/C(=O)/C=C/c2ccc(O)cc2)ccc1O,?,13µM*,?,-30%,i
COc1cccc(NC(=O)CN(C)C(=O)c2cc(-c3ccco3)nc3ccccc23)c1,2%,?,4%,1%,i
CCCC(=O)NC(c1ccccc1)c1ccc2cccnc2c1O (centres undefined),?,-22%,14µM*,-25%,i
O=c1[nH]c2c(s1)C(c1ccc(O)cc1)C1C3CCC(C3)C1S2 (centres undefined),?,45µM*,-3%,-26%,i
CCS(=O)(=O)c1ncc(Cl)c(C(=O)Nc2ccc(C)cc2)n1,?,10%,?,-98%,/
COC(=O)CCC(=O)OC1(C)C(=O)C2=CN(c3ccccc3)C(c3ccc(OC)cc3)=CC2=C(Br)C1=O (centres undefined),-8%,40µM*,8%,0%,i
COc1ccc(C(=O)NC(=S)NC(C)(C)C)cc1Br,?,8.9µM*,42%,-45%,i
COC(=O)CC1C(=O)NCCN1S(=O)(=O)c1cc(Cl)ccc1Cl (centres undefined),/,-11%,/,/,/
CCCNC(=O)[C@@H]1CCCN1[C@@H](C(=O)NC)c1ccc(OC)cc1,/,10µM*,/,/,/
CSc1ccc(CNc2ncc(-c3cccc([N+](=O)[O-])c3)n2C)cc1,?,0.71µM*,/,-42%,i
O=C(O)C1CC(=O)N(c2ccc(S(=O)(=O)Nc3ccccc3F)cc2)C1 (centres undefined),/,-15%,/,/,/
Cc1ccc(NC(=O)CN2C(=O)N/C(=C/c3ccc(C)o3)C2=O)cc1,?,35µM*,3%,-1%,i
CC(C)C(=O)NC(Nc1cccc2ccccc12)C(Cl)(Cl)Cl (centres undefined),/,11µM*,/,/,/
COc1cc(CNCCc2ccc(S(N)(=O)=O)cc2)ccc1OCc1ccc(Cl)cc1,?,40µM*,18µM*,-109%,22µM*
CCC[C@H]1CN(C(=O)CCc2ccccc2C)C[C@@H]1N,/,12%,/,/,/
COc1ccccc1CNc1nc(-c2ccc(N(C)C)cc2)nc2ccccc12,/,28µM*,/,/,/
CCOCc1cc(CN2CCN(c3cccc(Cl)c3)CC2)c(O)c2ncccc12,2µM*,7%,/,-22%,/
COc1ccc(CNCCC(c2ccc(OC(C)C)cc2)c2ccccc2OC)cc1 (centres undefined),?,?,25µM*,-79%,?
CC1=C/C(=N\OS(=O)(=O)c2ccccc2)C(C)=CC1=O,10µM*,0%,22µM*,11µM*,20µM*
CN1CCN(c2ncnc3sc4c(c23)CCN(Cc2ccco2)C4)CC1,/,98%,/,/,/
O=C(CN1C2=NCCCN2c2ccccc21)c1ccc([N+](=O)[O-])cc1,?,-13%,?,16µM*,i
Clc1ccc(CN2CCC(Cc3ccccc3)CC2)cc1,?,?,-37%,-54%,i
CC(=O)c1ccc(NC(=O)c2ccc(C)c(S(=O)(=O)N3CCOCC3)c2)cc1,-6%,-2%,6%,-10%,i
CC[N+]1(C)CCC(O)(/C=C/c2ccccc2)C(C(=O)/C=C/c2ccccc2)C1 (centres undefined),4µM*,-20%,?,11µM*,/
C=CC(=O)N1CCc2ccc(-n3c(=O)ccc4cnc5ccc(-c6cnn(C)c6)cc5c43)cc21,/,?,15µM*,/,/
SMILES,TGFb inhibitor,12-LOX inh,ATXN2 expr inh,HepG2 viability,ATXN viability
O=C(N/N=C/c1cccc(Cl)c1)c1csc2ccccc12,/,29%,/,/,/
O=C(CN1C2=NCCCN2c2ccccc21)c1cccc(Br)c1,?,26%,-14%,-38%,?
CC(=O)Nc1ccc(N2C(=O)CC(Sc3nc4ccccc4s3)C2=O)cc1 (centres undefined),8%,-2%,/,-9%,i
Oc1ccc(Br)cc1CNc1cnc2ccccc2c1,?,-95%,/,13µM*,i
Oc1ccc(C[C@@H]2CNCCN2CCc2cc(C(F)(F)F)cc(C(F)(F)F)c2)cc1,?,-21%,20µM*,-93%,?
O=C(NCc1ccc(C(=O)N2CCCCC2)cc1)c1cc2ccccc2oc1=O,/,-19%,/,/,/
CNC(=O)C1(N2CCC[C@H]2C(=O)NCCOC)CCOCC1,/,10µM*,/,/,/
CCCc1cc(-c2n[nH]c(C)c2-c2ccc(C(=O)OCC)o2)c(O)cc1O,14µM*,?,?,-50%,?
CC(C)Oc1ccc(F)cc1-c1cc(C(=O)NCc2cc(C(F)(F)F)cc(C(F)(F)F)c2)[nH]n1,11µM*,-16%,0%,-34%,?
COc1nccnc1NS(=O)(=O)c1ccc(NC(=S)NC(=O)c2ccccc2)cc1,-28%,35µM*,-1%,-29%,i
Cc1ccc(C2SCCN2C(=O)c2cc3ccccc3oc2=O)cc1 (centres undefined),/,-10%,/,/,/
COc1ccccc1C(CCNCc1ccc(N(C)C)cc1)c1ccc(OC(C)C)cc1 (centres undefined),?,?,/,-113%,32µM*
O=C1NC(=O)/C(=C\c2ccc(N3CCOCC3)o2)N1,-3%,20µM*,9%,-5%,i
COc1ccc(NC(=O)C2CC(=O)Nc3c(-c4ccc(OC)cc4)cnn32)cc1 (centres undefined),/,-8%,/,/,/
CC(=O)C1=C(O)C(=O)N(c2ccc(Br)cc2)C1c1ccc(Br)cc1 (centres undefined),-16%,7.9µM*,-4%,-11%,i
CCCCCCCCNS(=O)(=O)CCNCc1ccccc1OC,?,?,-36%,13µM*,?
CC(=O)Nc1c(SC(F)(F)F)cc(SC(F)(F)F)cc1SC(F)(F)F,/,-19%,/,/,/
CCn1c(NCCO)nc2c1c(=O)n(C)c(=O)n2C,/,1%,/,/,/
COc1ccc(Cl)cc1C(=O)N1CCC2(CC1)NC(=O)N(c1ccccc1)N2,/,1.8µM*,/,/,/
O=C(CCn1nc(-c2ccc(Cl)cc2)c2ccccc2c1=O)NC1CCCCC1,/,-9%,/,/,/
CCC(C(=O)N1CCN(c2ccc(F)cc2)CC1)n1cnc2ccccc2c1=O (centres undefined),/,-24%,/,/,/
COc1ccccc1CN1CCC(CNC(=O)c2cnn(-c3ccc(Cl)cc3)c2C2CCN(C(=O)OC(C)(C)C)CC2)CC1,10µM*,-6%,/,-108%,/
O=C(Nc1ccccc1)[C@@H]1CC=C[C@@H]2CCN(Cc3ccccc3)C(=O)[C@@H]21,-5%,-1%,8%,1%,i
O=C(Nc1nccs1)NC1CC(=O)N(c2cccc(F)c2)C1 (centres undefined),/,0%,/,/,/
COc1cc(/C(C)=N/NC(=S)NC(C)C)cc(OC)c1OC,10µM*,?,4%,-37%,i
COc1ccc(C2(C(=O)N3CCCC(c4nc(-c5cccnc5)no4)CCNC(=O)CC3)CC2)cc1 (centres undefined),/,6%,/,/,/
O=C(Nc1cc(S(=O)(=O)Nc2ccc(Cl)cc2)ccc1O)c1ccc(S(=O)(=O)N2CCCCCC2)cc1,?,18%,-32%,-62%,i
Cc1cc(NC(=S)Nc2ccc(C)c(Cl)c2)n[nH]1,?,14µM*,/,0%,i

# Source: PubChem
